In ChEMBL document CHEMBL2218924, “A broad activity screen in support of a chemogenomic map for kinase signalling research and drug discovery” (Biochem J, 2013) one finds residual activity data, which are given here for three molecules.

In assay [1] the target is T1, Muscle, skeletal receptor tyrosine-protein kinase (Homo sapiens) (UniProt O15146).
T1 sequence (whole entry): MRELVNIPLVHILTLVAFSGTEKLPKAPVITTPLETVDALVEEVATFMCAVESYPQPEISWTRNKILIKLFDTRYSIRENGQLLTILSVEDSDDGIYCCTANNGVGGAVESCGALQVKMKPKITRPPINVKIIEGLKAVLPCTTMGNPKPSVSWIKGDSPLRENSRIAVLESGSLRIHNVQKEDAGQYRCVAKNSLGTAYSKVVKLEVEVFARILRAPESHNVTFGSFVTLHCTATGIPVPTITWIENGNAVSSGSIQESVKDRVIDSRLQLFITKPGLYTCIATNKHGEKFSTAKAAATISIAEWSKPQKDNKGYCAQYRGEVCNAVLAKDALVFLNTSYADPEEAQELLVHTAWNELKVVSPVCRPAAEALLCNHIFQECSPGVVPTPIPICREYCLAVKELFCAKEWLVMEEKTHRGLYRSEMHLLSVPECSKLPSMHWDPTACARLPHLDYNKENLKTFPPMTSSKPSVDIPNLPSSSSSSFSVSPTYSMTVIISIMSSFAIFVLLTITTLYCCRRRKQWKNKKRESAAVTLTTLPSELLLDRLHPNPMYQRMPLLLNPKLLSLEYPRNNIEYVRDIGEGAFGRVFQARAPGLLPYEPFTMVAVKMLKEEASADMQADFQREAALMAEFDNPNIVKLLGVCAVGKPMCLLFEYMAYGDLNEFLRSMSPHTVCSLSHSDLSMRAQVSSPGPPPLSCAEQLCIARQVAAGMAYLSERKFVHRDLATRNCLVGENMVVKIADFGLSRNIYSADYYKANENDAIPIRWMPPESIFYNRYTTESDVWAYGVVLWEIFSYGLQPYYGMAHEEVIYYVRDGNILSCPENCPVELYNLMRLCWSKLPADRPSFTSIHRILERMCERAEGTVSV
To be noted: at 1 µM.

For assay [2], the target named is T1, Muscle, skeletal receptor tyrosine-protein kinase (Homo sapiens). The settings on record: at 10 µM.
Assay [3] addresses T2, Serine/threonine-protein kinase Nek11 (Homo sapiens) (UniProt Q8NG66).
T2 sequence (whole entry): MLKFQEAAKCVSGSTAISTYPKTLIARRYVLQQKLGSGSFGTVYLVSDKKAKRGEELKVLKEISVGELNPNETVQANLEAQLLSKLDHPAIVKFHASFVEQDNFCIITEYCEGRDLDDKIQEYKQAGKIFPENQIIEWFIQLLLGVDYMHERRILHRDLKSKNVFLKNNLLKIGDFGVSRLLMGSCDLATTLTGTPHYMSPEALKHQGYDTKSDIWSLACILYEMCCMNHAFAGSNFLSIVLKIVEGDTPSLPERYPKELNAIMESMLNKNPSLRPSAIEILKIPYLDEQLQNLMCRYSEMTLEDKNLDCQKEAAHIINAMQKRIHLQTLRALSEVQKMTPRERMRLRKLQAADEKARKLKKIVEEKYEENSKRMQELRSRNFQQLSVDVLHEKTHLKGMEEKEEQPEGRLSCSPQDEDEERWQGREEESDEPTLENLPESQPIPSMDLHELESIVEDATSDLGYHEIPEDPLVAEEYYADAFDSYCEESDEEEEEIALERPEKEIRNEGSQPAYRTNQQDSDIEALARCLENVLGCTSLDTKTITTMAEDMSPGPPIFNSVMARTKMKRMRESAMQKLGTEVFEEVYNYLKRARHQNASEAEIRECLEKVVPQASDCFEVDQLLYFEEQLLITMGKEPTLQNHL
The settings on record: at 1 µM.

Assay [4] has as its target T2, Serine/threonine-protein kinase Nek11 (Homo sapiens). To be noted: at 10 µM.
Assay [5] concerns the target T3, Serine/threonine-protein kinase Nek2 (Homo sapiens) (UniProt P51955).
T3 sequence (whole entry): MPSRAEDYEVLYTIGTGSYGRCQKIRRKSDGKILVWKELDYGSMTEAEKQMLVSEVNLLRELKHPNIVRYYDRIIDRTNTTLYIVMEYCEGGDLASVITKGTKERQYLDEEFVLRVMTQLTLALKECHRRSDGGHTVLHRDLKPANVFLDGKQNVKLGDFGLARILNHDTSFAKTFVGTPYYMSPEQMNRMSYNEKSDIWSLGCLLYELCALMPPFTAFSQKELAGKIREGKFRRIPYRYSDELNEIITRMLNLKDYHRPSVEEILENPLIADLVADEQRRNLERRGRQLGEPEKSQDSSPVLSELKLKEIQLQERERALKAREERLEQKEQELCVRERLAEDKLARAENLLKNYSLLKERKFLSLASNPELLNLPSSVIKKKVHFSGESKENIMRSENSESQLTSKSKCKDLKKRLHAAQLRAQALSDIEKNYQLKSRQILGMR
The settings on record: at 1 µM.

In assay [6] the target is T3, Serine/threonine-protein kinase Nek2 (Homo sapiens). The settings on record: at 10 µM.
Assay [7] has as its target T4, Serine/threonine-protein kinase Nek3 (Homo sapiens) (UniProt P51956).
T4 sequence (whole entry): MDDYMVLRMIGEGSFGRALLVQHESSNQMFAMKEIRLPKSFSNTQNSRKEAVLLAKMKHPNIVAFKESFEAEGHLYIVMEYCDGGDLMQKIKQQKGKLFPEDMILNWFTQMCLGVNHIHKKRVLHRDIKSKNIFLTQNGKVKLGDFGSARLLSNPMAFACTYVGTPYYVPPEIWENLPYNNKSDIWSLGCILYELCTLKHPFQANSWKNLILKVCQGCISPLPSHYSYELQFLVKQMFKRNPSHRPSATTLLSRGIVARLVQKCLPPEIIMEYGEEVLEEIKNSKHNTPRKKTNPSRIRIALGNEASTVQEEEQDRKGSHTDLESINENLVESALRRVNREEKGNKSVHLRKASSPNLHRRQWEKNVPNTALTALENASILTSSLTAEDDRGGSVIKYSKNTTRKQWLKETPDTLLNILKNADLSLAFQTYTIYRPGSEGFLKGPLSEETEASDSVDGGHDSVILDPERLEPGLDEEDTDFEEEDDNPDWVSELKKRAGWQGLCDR
The settings on record: at 1 µM.

Assay [8] addresses T4, Serine/threonine-protein kinase Nek3 (Homo sapiens). The settings on record: at 10 µM.
In assay [9] the target is Serine/threonine-protein kinase tousled-like 2 (Homo sapiens) (UniProt Q86UE8). To be noted: at 1 µM.
Sequence of Serine/threonine-protein kinase tousled-like 2 (Homo sapiens) (Q86UE8 whole entry, looked up): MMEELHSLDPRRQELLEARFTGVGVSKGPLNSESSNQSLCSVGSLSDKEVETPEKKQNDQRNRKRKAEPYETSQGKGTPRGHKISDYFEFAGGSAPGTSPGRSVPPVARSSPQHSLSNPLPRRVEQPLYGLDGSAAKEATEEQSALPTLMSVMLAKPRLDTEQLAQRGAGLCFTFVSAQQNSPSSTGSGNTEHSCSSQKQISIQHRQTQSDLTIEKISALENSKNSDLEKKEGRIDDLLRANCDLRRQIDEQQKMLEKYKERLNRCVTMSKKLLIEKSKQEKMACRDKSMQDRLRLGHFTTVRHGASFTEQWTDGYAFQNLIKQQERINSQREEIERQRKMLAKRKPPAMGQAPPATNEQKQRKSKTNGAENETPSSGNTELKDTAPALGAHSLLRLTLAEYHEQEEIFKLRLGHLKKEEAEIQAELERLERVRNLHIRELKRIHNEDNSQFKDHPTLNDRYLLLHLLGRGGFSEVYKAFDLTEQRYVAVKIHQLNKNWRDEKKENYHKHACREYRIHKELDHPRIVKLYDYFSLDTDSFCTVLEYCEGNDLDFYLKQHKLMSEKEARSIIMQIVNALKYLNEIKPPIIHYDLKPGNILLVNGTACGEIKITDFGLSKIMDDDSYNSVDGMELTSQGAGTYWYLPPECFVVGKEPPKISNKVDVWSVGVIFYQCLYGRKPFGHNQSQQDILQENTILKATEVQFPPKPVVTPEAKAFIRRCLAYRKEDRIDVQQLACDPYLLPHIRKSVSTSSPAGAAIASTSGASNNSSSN
Assay [10] has the same target. To be noted: at 10 µM.
Assay [11] deals with T5, Testis-specific serine/threonine-protein kinase 1 (Homo sapiens) (UniProt Q9BXA7).
T5 sequence (whole entry): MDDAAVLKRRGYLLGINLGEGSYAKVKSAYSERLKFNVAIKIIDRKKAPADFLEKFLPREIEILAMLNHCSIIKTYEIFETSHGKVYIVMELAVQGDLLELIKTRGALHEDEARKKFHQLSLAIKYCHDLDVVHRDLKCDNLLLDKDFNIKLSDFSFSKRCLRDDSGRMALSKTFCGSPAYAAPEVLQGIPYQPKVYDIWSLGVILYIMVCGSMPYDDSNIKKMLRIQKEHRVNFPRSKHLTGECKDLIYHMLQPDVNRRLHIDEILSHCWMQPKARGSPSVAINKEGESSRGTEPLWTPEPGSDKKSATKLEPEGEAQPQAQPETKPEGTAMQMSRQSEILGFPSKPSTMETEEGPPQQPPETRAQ
The settings on record: at 1 µM.

The target in assay [12] is T5, Testis-specific serine/threonine-protein kinase 1 (Homo sapiens). To be noted: at 10 µM.
Assay [13] concerns the target T6, Testis-specific serine/threonine-protein kinase 2 (Homo sapiens) (UniProt Q96PF2).
T6 sequence (whole entry): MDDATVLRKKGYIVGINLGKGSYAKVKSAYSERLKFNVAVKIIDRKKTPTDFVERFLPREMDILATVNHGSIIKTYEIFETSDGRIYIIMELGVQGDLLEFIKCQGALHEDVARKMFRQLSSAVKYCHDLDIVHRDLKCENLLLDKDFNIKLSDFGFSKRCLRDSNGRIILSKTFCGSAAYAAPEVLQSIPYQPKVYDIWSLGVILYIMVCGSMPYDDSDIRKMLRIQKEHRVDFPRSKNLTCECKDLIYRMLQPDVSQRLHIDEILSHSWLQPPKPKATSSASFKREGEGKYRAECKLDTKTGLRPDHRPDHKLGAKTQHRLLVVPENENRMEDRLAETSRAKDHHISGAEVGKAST
The settings on record: at 10 µM.

The target of assay [14] is T7, Tyrosine-protein kinase Tec (Homo sapiens) (UniProt P42680).
T7 sequence (whole entry): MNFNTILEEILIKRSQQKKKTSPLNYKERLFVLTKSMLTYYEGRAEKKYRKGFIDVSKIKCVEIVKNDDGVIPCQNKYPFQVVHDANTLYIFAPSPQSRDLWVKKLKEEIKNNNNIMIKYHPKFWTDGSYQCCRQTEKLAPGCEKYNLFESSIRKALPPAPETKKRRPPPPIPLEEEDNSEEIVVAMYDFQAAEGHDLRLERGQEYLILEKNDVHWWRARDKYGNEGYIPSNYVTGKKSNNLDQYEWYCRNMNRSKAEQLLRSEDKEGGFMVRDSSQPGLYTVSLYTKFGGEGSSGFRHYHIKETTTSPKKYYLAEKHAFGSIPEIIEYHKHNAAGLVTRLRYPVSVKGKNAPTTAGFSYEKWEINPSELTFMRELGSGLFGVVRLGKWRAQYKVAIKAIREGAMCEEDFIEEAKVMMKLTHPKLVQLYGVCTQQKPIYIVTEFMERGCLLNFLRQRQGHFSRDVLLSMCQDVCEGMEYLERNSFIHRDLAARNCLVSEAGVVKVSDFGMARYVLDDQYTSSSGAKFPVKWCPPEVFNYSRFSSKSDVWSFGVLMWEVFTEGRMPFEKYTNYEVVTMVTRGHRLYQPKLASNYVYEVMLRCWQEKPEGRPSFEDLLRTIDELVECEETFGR
The settings on record: at 1 µM.

The target of assay [15] is T7, Tyrosine-protein kinase Tec (Homo sapiens). The settings on record: at 10 µM.
The target of assay [16] is Angiopoietin-1 receptor (Homo sapiens) (UniProt Q02763). To be noted: at 1 µM.
Sequence of Angiopoietin-1 receptor (Homo sapiens) (Q02763 whole entry): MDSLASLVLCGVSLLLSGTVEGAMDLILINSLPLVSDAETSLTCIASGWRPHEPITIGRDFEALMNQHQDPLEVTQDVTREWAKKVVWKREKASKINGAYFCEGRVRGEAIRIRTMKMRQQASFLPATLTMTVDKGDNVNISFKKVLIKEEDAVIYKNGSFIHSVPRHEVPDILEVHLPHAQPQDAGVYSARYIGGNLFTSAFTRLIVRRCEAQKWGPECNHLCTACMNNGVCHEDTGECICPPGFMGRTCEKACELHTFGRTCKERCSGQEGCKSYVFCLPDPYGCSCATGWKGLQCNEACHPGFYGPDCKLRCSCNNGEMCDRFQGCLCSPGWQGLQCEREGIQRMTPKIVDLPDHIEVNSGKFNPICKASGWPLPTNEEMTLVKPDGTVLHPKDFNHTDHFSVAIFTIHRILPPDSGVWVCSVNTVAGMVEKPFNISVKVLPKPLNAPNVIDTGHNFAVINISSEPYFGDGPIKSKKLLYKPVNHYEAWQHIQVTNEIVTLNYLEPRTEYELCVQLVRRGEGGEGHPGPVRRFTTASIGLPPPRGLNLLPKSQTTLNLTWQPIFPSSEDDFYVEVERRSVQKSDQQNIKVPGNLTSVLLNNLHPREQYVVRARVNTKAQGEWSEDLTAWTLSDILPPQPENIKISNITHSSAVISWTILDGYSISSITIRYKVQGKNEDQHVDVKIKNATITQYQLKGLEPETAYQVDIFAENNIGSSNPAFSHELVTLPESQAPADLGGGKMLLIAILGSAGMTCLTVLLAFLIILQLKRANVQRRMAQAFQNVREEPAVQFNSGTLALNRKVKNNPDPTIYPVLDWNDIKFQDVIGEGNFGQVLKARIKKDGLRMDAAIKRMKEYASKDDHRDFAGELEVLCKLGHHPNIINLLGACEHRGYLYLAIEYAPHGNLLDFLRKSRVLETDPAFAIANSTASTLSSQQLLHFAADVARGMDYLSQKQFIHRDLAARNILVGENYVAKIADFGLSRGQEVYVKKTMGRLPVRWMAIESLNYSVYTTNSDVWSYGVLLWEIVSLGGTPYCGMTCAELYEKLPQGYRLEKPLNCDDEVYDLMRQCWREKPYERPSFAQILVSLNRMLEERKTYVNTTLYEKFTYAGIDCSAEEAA
Assay [17] shares this target. To be noted: at 10 µM.
The target in assay [18] is High affinity nerve growth factor receptor (Homo sapiens) (UniProt P04629). The settings on record: at 1 µM.
Sequence of High affinity nerve growth factor receptor (Homo sapiens) (P04629 33-796 limits assumed): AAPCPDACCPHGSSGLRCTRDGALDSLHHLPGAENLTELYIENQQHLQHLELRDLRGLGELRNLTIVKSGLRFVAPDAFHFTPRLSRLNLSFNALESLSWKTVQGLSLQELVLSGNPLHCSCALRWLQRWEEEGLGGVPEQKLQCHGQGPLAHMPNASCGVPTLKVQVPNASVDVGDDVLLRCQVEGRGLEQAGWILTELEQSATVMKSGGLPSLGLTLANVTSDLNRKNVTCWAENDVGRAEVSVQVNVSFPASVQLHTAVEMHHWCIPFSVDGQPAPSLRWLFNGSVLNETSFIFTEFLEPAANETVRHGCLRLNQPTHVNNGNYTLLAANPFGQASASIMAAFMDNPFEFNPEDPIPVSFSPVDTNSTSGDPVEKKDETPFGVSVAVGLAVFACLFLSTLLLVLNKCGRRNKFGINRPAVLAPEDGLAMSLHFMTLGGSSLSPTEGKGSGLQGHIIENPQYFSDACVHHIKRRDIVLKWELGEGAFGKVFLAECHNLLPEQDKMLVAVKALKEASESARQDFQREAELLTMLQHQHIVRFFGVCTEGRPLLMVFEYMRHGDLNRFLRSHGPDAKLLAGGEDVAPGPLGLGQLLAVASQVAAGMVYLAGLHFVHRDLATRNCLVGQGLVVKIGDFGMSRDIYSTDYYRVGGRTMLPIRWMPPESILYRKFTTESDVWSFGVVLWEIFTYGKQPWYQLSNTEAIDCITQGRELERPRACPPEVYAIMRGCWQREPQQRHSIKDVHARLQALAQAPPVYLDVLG
Assay [19] has the same target. To be noted: at 10 µM.
Assay [20] has as its target BDNF/NT-3 growth factors receptor (Homo sapiens) (UniProt Q16620). To be noted: at 1 µM.

SMILES strings stand for the structures.

Sequence of BDNF/NT-3 growth factors receptor (Homo sapiens) (Q16620 32-822 limits assumed): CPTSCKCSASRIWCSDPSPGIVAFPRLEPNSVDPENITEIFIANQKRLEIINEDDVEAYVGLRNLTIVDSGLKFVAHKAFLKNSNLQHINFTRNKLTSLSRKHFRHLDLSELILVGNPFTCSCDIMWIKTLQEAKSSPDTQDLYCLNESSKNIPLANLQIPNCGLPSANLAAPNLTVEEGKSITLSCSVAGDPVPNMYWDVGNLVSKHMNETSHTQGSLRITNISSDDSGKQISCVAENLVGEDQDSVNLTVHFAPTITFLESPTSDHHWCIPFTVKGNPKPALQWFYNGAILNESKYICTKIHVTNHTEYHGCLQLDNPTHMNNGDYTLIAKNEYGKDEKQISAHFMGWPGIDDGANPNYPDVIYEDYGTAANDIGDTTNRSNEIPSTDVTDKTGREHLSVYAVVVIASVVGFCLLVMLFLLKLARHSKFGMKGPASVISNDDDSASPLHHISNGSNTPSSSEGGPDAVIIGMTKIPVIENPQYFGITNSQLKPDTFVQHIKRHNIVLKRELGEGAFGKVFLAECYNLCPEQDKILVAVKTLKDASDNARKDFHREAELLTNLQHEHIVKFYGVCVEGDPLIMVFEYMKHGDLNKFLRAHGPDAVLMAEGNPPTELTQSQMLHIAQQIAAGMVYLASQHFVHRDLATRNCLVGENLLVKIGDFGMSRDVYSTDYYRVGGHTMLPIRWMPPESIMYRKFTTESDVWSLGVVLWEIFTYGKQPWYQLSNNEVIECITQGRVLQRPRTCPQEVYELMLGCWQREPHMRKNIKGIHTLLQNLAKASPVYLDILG

What is called residual activity is the signal under treatment as a percentage of the control signal. For the molecule `Cc1nc(-c2ccccc2)c(-c2ccncc2)o1`, the residual activity stood at 113% in assay [1]; 94% in [2]; 81% in assay [3]; 85% in [4]; 103% in assay [5]; 102% in assay [6]. The residual activity in [7] was determined as 102%; in assay [8], 114%; in [9] it was 106%; in assay [10], 103%; in [11], 100%; in [12] it was 88%. Further, the residual activity in assay [13] amounted to 98%; in assay [14], 103%; in assay [15] it was 42%; in assay [16] it was 100%; in [17] it was 122%; in [18] it was 117%. Besides, the residual activity in assay [19] came out at 95%; in assay [20], 55%.
Regarding `O=C1NC(=O)c2cc(Nc3ccc(F)cc3)c(Nc3ccc(F)cc3)cc21`, the residual activity in assay [1] turned out to be 34%; in assay [2], 3%; in assay [3] it was 70%; in assay [4], 93%; in assay [5], 77%; in assay [6] it was 94%. The residual activity in assay [7] came to 109%; in assay [8], 81%; in assay [9], 101%; in [10], 85%; in assay [11], 94%; in assay [12], 81%. Further, the residual activity in [13] was 61%; in assay [14], 87%; in [15], 60%; in [16], 70%; in [17], 44%; in assay [18], 84%. Besides, the residual activity in assay [19] is 56%; in assay [20], 100%.
Take `Oc1ccc(-c2nc(-c3ccc(F)cc3)c(-c3ccncc3)[nH]2)cc1`: the residual activity was determined as 92% in [1]; 77% in assay [2]; 85% in assay [3]; 66% in assay [4]; 127% in [5]; 99% in assay [6]. Besides, the residual activity in [7] came out at 85%; in assay [8], 104%; in assay [9] it was 112%; in [10] it was 100%; in [11], 112%; in [12], 83%. The residual activity is 113% in assay [13]; 87% in [14]; 55% in [15]; 109% in [16]; 49% in assay [17]; 107% in assay [18]. The values for the residual activity in [19] and in [20] were 83% and 99%, respectively.
